Sampled rows, rich in hits. Any-hit rate of the full collection: about 0.78%.
CCT chaperon mod – modulators of cytosolic chaperonin (CCT/TRiC) activity | 360,000 tested, 0.3% active | AID 651819 | activity change, % (test concentration not listed), hits read low | purified chaperonin ATPase assay, HTRF ADP detection, 30 min; in the data active = activity change below about -30%
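ATPase activity: ADP formed was measured by HTRF Transcreener (665/615 nm ratio) after 30 min at 37 deg C with 10 uM ATP. Compounds screened at one 76 uM concentration against 40 or 20 nM TRiC in Tris pH 7.4/KCl/MgCl2/DTT buffer.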
PI4K2A block – PI4K2A (human) kinase inhibition. purified PI4K2A, ADP-Glo luminescence, 1 h; active compounds read low. AID 1346378. activity change, negative = inhibition, % at 76.9 µM. 420,000 tested, 0.13% active; in the data active = activity change below about -50%; inconclusive = mostly about -30% to -49%
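In this quantitative HTS, ADP production by PI4K2A was quantified luminescently after 1 h at ambient temperature; 100 microM adenosine served as plate-quality control.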
GLS inh – inhibitors of human glutaminase (GLS); O94925; GLS enzymatic activity, qHTS titration; Potency, µM (top dose mostly 45.5 µM), actives largely listed as inhibitors; 410,000 tested, 0.21% active
Target sequence (O94925 whole entry, looked up): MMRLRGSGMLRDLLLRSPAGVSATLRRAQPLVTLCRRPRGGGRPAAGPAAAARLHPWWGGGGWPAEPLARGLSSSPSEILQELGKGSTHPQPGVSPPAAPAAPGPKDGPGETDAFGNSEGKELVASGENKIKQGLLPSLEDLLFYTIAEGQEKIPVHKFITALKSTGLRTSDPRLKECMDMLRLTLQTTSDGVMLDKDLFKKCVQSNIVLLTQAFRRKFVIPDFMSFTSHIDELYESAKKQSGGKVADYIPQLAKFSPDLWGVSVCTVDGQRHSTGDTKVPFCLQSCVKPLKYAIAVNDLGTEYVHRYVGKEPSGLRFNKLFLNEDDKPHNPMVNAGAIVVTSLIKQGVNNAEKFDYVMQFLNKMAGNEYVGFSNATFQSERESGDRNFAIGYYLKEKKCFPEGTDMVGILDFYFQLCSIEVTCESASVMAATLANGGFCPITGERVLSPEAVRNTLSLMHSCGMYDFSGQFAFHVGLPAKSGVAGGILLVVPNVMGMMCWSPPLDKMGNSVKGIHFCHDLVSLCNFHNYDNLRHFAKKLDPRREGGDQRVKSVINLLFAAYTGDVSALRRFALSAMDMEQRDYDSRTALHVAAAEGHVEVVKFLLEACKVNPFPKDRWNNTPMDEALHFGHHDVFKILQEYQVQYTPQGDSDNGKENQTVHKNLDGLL
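Coupled fluorescence readout: glutamate oxidase/HRP/Amplex Red detect glutamate formed by hKGA from L-glutamine (1 mM solution added). Buffer 45 mM KH2PO4 pH 8.2, 0.02% Tween-20; reads at t0 and 30 min RT.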
PINK1 expr mod – modulators of PINK1 expression | 410,000 tested, 0.2% active | Potency, µM (top dose mostly 76.6 µM), usual class: activators | AID 624263 | PINK1 immunofluorescence, high-content cytometry, 24 h; active = well fitted activation curve with a large enough effect; inconclusive = small, poorly fitted or top-dose-only effect; cell line not stated here; note: nearly all actives have a fitted effect of over 65% in size
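Decision-based qHTS: stable cells, 24 h exposure to five compound concentrations, CCCP as control. Fixed cells stained for PINK1 plus nuclear, mitochondrial and cell markers, cytometer read.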
PGK inhibitor – inhibitors of T. brucei phosphoglycerate kinase; PGK/GAPDH coupled, Kinase-Glo luminescence, 60 min; Potency, µM (doses to about 57.5 µM), hits mostly inhibitors; 380,000 tested, 0.043% active; note: nearly all actives have a fitted effect of over 60% in size
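Recombinant glycosomal PGK reaction used 1,3-bisphosphoglycerate generated in-well by GAPDH (100nM final) in 100mM TEA pH 7.6, 5mM MgCl2, 0.01% Tween-20. After 60 minutes at room temperature, ATP was read by Kinase-Glo Plus luminescence end-point.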
Numbers stand for hits; n = inactive; u = inconclusive; x = not tested or not shown; ! = not confirmed by another sample; [ ] = another dose, or the depositor's remark. Unless noted, calls come from the whole dose curve; as a rule, active = well fitted curve in the direction sought with a large enough effect; inconclusive = small, poorly fitted or top-dose-only effect, or another doubt; inactive = no such curve, though single readings can be large; an effect the other way counts as inactive or inconclusive.

SMILES | CCT chaperon mod | PI4K2A block | GLS inh | PINK1 expr mod | PGK inhibitor
O=C(O)c1ccc2c(c1)C1C=CCC1C(c1ccncc1)N2 (centres undefined) | n | n | n | n | n
CC(C)C(NC(=O)c1ccoc1)c1nnc2n1CCN(Cc1ccc3c(c1)Cc1ccccc1-3)CC2 (centres undefined) | x | x | x | n | x
COC(=O)C(O)(NC(=O)NC(C)=O)C(F)(F)F (centres undefined) | -56 | n | n | n | n
Nc1ccc(Nc2ccccc2N)cc1 | n | n | n | n | n
CC(=O)Nc1ccc(N(CC(O)Cn2c3ccccc3c3ccccc32)S(=O)(=O)c2ccc(C)cc2)cc1 (centres undefined) | -46 | n | n | n | n
NC1=NC(=O)/C(=C/c2cccc(F)c2)S1 | n | n | n | n | n
COc1ccc(NC(=O)CSc2nc3ccccc3cc2Cc2ccccc2)cc1 | n | n | n | 11µM | n
N=c1ccn(Cc2ccc(Cl)c(Cl)c2)cc1 | n | n | n | 40µM | n
CC(C)CN(C[C@@H](OP(=O)(O)O)[C@H](Cc1ccccc1)NC(=O)O[C@@H]1CCOC1)S(=O)(=O)c1ccc(N)cc1 | x | x | 14µM | x | x
COCc1nn2c(N)c(C#N)cnc2c1-c1ccccc1 | n | n | n | n | n
COc1cccc(/C=N/n2c(C3CCCCC3)n[nH]c2=S)c1OC | n | n | u | n | n
C#Cc1cccc(C(=O)NCc2nc(-c3ccccc3NC(C)=O)oc2C)c1 | x | x | x | n | x
COc1ccnc2c1c(=O)n(Cc1c(F)cccc1Cl)c(=O)n2C | n | n | u | n | n
COc1ccc(CN2C[C@H](Sc3nc4ccccc4[nH]3)C[C@H]2C(=O)N(C)C)c2ccccc12 | x | x | x | n | x
O=C(O)c1ccc(-n2cccc2/C=C2/NC(=O)N(c3cccc(Cl)c3)C2=O)cc1 | n | n | u | n | u
O=C(NCCN1Cc2ccccc2OC(c2ccsc2)C1)c1cncs1 (centres undefined) | x | x | x | n | x
Cc1ccc(NC(=O)CCC(=O)NNC(=O)C(C)(C)C)c(C)c1 | -92 | n | n | n | n
CCOC(=O)N1CCN(C(=O)c2ccc(Cn3c(=S)[nH]c4ccc(Br)cc4c3=O)cc2)CC1 | n | n | n | 25µM | n
CC(c1cccs1)N(Cc1ccco1)C(=S)Nc1ccc(F)c(Cl)c1 (centres undefined) | -59 | n | n | n | n
CC12C=CC(=O)C=C1CCC1C2C(O)CC2(C)C1CCC2(O)C(=O)COC(=O)CCC(=O)O (centres undefined) | x | x | n | x | x
CC[N+]1=C(C)C(C)(C)c2cc(C)ccc21 | n | n | n | 22µM | n
CC1=C/C(=C\c2ccc(Br)o2)C(=O)O1 | n | n | 11µM | n | 10µM
O=C1CCCC2=C1C1(CCCC1)N=C(Nc1nc3ccccc3s1)N2 | n | n | n | 11µM | n
O=C1Nc2ccccc2/C1=C/c1cnc(-c2ccccc2)[nH]1 | n | n | n | 45µM | n
COC(=O)C1CCCCN1Cc1ccc2c(c1)CN(C1CCSCC1)CCO2 (centres undefined) | x | x | x | n | x
SMILES | CCT chaperon mod | PI4K2A block | GLS inh | PINK1 expr mod | PGK inhibitor
CC(CC(C#N)(c1ccccc1)C(C)C)N(C)C (centres undefined) | x | n | x | x | x
Cc1cccc(NC(=O)CCc2ccccc2)c1C | -49 | n | n | n | n
N#C/C(=C/c1ccc(N2CCCCC2)o1)c1cccc(F)c1 | n | n | n | 7.1µM | n
Nc1cc(Cl)ccc1N1CCCCC1 | n | n | n | n | n
Nc1nc(Sc2ccc([N+](=O)[O-])c3nonc23)c2[nH]cnc2n1 | n | -52 | u | n | u
COc1ccc2cc(C#N)c(SCC(=O)N3CC(=O)Nc4ccccc43)nc2c1 | n | n | n | u | n
Cc1ccnn1CC(=O)N1CCOc2c(cc(-c3ncc(C(F)(F)F)cc3Cl)cc2OCC2CCCO2)C1 (centres undefined) | x | x | x | n | x
O=C(NCC1CCC2(CCN(Cc3cnn(-c4ccc(F)cc4)c3)CC2)O1)c1ccccc1 (centres undefined) | x | x | x | n | x
Cc1c(C(=O)N2CCN(C)CC2)sc2ncnc(NCC3(c4ccccc4)CCOCC3)c12 | x | x | x | n | x
COc1cc(CNc2nc(C)c(-c3ccn(CC4CCCN(C)C4)n3)s2)ccc1F (centres undefined) | x | x | x | n | x
O=C(c1cccnc1)C1CCCN(Cc2ccc3c(c2)CN(C(=O)c2cnccn2)CCO3)C1 (centres undefined) | x | x | x | n | x
Cc1nn(C)c(Cl)c1CN1CCOc2ccc(CN3CCC(Oc4cccnc4)CC3)cc2C1 | x | x | x | n | x
N#C/C(=N\Nc1ccc([N+](=O)[O-])cc1)C(N)=S | n | n | n | 25.1µM | n
O=C(c1ccccc1)c1cc2ccc(O)cc2oc1=O | n | -87 | n | n | u
CN1C=CC=C/C1=C1/SC(=S)N(Cc2ccccc2)C1=O | -62 | n | n | n | n
Cc1onc(-c2c(Cl)cccc2Cl)c1C(=O)N[C@@H]1C(=O)N2[C@@H]1SC(C)(C)[C@@H]2C(=O)O | n | n | 10µM! | n | n
Cc1cccc(NC(=O)CNCC(=O)Nc2cccc(C)c2C)c1C | -49 | n | n | n | n
Cc1occc1C(=O)N/N=C/c1ccc(OCc2ccccc2)cc1 | n | n | n | n | n
CCOc1cccc(CNc2ccc(O)cc2)c1OCc1ccccc1Cl | n | -53.0! | n | n | n
COc1cccc(CN2C(=O)NC(C)(C3CCN(Cc4cc(Cl)ccc4O)CC3)C2=O)c1OC (centres undefined) | x | x | x | n | x
COc1ccc(NC(=O)c2cc3cc(OC)ccc3oc2=O)cc1 | n | n | n | 25µM | n
COC(=O)CCC(=O)OC1(C)C(=O)C2=CN(c3ccccc3)C(c3ccc(OC)cc3)=CC2=C(Br)C1=O (centres undefined) | n | n | n | n | n
c1ccc(-n2nnnc2NC2CCCCC2)cc1 | n | n | n | 2.8µM | n
COc1ccc(-c2nc3cnc(Nc4cccc(OC)c4)nc3n(C[C@H]3CCCO3)c2=O)cc1 | x | x | x | 25µM | x
CCN(C(=O)C(C)N1C(=O)/C(=C/c2ccco2)SC1=S)C1CCS(=O)(=O)C1 (centres undefined) | n | u | u | n | n
SMILES | CCT chaperon mod | PI4K2A block | GLS inh | PINK1 expr mod | PGK inhibitor
Cc1ccc(S(=O)(=O)N2CCN(c3cc4c(cc3[N+](=O)[O-])n(C)c(=O)n4C)CC2)cc1 | -54 | n | n | x | n
Cn1c(CC(=O)Nc2ccc(Cl)c(Cl)c2)n[nH]c1=S | n | n | n | n | n
COCCn1c(SCc2cccc([N+](=O)[O-])c2)nc2ccccc2c1=O | n | n | n | n | n
COc1ccccc1Nc1n[nH]c(=S)s1 | n | n | 10µM | n | n
Cc1occc1C(=O)NCCN1Cc2ccccc2OC(c2ccccc2F)C1 (centres undefined) | x | x | x | n | x
CC(C)c1ccc(Nc2n[nH]c(=S)s2)cc1 | -62.7 | n | n | n | x
CN1CC=C2C(C#N)=C(N)C(C#N)(C#N)C(Cc3ccccc3)C2C1 (centres undefined) | n | n | n | 18µM | n

Bioassay records: PubChem BioAssay, National Center for Advancing Translational Sciences (NCATS)
